Where “and” joins values, the source holds several entries; their conditions need not be identical. Equal entries are not always repeated. Results filed as inconclusive are left out. Some structures have more than one record in an assay (separate samples or runs), and their calls can disagree. Calls of active or inactive are those of the source. The calls were made as follows: active = hit-call score of the fitted dose curve at least 0.9, where 1 is the maximum; inconclusive = response in the unintended direction; inactive = score below 0.9.
Experiment: TOX21_p53_BLA_p4_viability: Viability Assessment in the Tox21 HCT-116 p53 Agonism Beta-lactamase Assay, Phase 4 (AID 2283597);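 also: hits lower the luminescence signal meaning cytotoxicity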
Excerpt: TOX21_p53_BLA_p4 is a cell-based, single-readout assay that uses HCT116, a human intestinal cell line, […] in a 1536-well plate.TOX21_p53_BLA_p4_viability is an assay readout measuring cellular ATP content and detected with CellTiter-Glo Luciferase-coupled ATP quantitation.TOX21_p53_BLA_p4_viability used a type of viability reporter where loss-of-signal activity can be used to understand changes in the cell viability. Furthermore, this assay endpoint can be referred to as a secondary readout, because this assay has produced multiple assay endpoints where this one serves a viability function. To generalize the intended target to other relatable targets, this assay endpoint is annotated to the cell cycle intended target family, where the subfamily is cytotoxicity.
Thawing Method: Place 14 mL of pre-warmed thaw medium into a 15 mL of conical tub. Remove the vial of cells to be thawed from liquid nitrogen and thaw rapidly by placing at 37C in a water bath with gentle agitation for 1-2 minutes. Decontaminate the vial by wiping with 70% ethanol before opening in a biological safety cabinet. Transfer the vial contents drop-wise into 14 mL of thaw medium in a sterile 15-mL conical tub. Centrifuge cells at 900 rpm for 4 minutes and resuspend in thaw medium. Transfer contents to the T75 tissue culture flask containing Thaw Medium and place flask in a humidified 37C/5% CO2 incubator. Switch to growth medium at first passage.Propagation Method: Aspirate medium, rinse once in DPBS, add 0.25% Trypsin/EDTA and swirl to coat the cell evenly. Add an equal volume of Growth Medium to inactivate Trypsin after 2-3 minutes incubation at 37C. Centrifuge cells at 900 rpm for 4 minutes and resuspend in growth medium. Cell should be passage or fed at least twice a week.Assay Protocol: Harvest cells from culture in growth medium and resuspend in assay medium. 2.2 Dispense 4000 cells/5 uL/well into 1536-well black/clear bottom plates using a Multidrop dispenser. After the cells were incubated at 37C for 5 hours, 23 nL of compounds dissolved in DMSO were transferred to the assay plate by a PinTool resulting in a 217-fold dilution. Incubate the plates for 16 hours at 37C, 5% CO2. Add 1 uL of 6X LiveBLAzer FRET B/G (CCF4-AM) Substrate Mixture to each well using a BioRAPTR dispenser and incubate the plates at room temperature for 2 hours. Measure fluorescence intensity at 460 and 530 nm emission and 405 nm excitation by an Envision detector. Data is expressed as the ratio of 460nm/530nm emissions. Add 4 uL of Cell-titer Glo to each well using BioRAPTR and incubate the plates at room temperature for […]. For cell viability readout that measures cytotoxicity, 4 ul/well of CellTiter-Glo reagent was added into the assay plates using a Flying Reagent Dispenser. After 30 min incubation at room temperature, the luminescence intensity in the plates was measured using a ViewLux plate reader.

Compound	outcome	AC50
O=C(O)c1ccc([N+](=O)[O-])cc1	inactive	
Fc1c(F)c(F)c(Br)c(F)c1F	inactive	
NC(=O)NC1NC(=O)NC1=O (stereo not given)	inactive	
C[C@H]1C[C@@H]2[C@H]([C@@H](O)C[C@@]3(C)[C@H]2CC[C@]3(O)C(=O)CO)[C@@]2(C)C=CC(=O)C=C12	inactive	
COc1ccc(O)cc1	inactive	
CCCCC/C=C/C=C/C=O	inactive	75 µM (active)
CCCCNC(=O)NS(=O)(=O)c1ccc(C)cc1	inactive	
CC(C)c1cccc(O)c1	inactive	
CCCCOCCOCCSC#N	inactive	
CCCC(=O)c1cc(O)c(O)cc1O	inactive	
O=C(O)CCCCC1CCSS1 (stereo not given)	inactive	
C=C(C)C(=O)Nc1ccc(Cl)c(Cl)c1	inactive	
CO[Si](C)(OC)c1ccccc1	inactive	
O=Nc1ccc(Nc2ccccc2)cc1		85.3 µM (active) and 75.2 µM (active)
O=S(=O)(O)c1cccc2c(S(=O)(=O)O)cccc12	inactive	
CCC(C)(O)CCC=C(C)C (stereo not given)	inactive	
CCCCCCCCCCCCCCCC(=O)O	inactive	
COCCCOc1ccnc(CS(=O)c2nc3ccccc3[nH]2)c1C (stereo not given)	inactive	
O=c1[nH]nnc2ccccc12	inactive	
Cc1ncc([N+](=O)[O-])n1C	inactive	

Compound	outcome	AC50
CCCCCCCCCCC(CO)CCCCCCCC (stereo not given)	inactive	
CCCC1CCC(=O)O1 (stereo not given)	inactive	
C#C[C@]1(O)CC[C@H]2[C@@H]3CCC4=Cc5oncc5C[C@]4(C)[C@H]3CC[C@@]21C	inactive	
CC1=CCC(O)(C(C)C)CC1 (stereo not given)	inactive	
CCCCN	inactive	
N#Cc1ccccc1	inactive	
CC(=O)OCCC(C)CC(C)(C)C (stereo not given)	inactive	
COc1ccc(Nc2ccccc2)c(C)c1	inactive	
C=CCOC(=O)CCC1CCCCC1	inactive	
CC(C)C(C)(C)C(C)(C)C(C)(C)S	inactive	
CCCCCCCCCCCCCC(=O)O	inactive	
O=C(O)CCCCCCCC(=O)O	inactive	
CCCCCCCCCCCCN(CCCCCCCCCCCC)CCCCCCCCCCCC	inactive	
CCCCCC(CO)CCC (stereo not given)	inactive	
CCCCCCCCCCN	inactive	
CC1(C)CCC(C)(C)c2cc(C(=O)Nc3ccc(C(=O)O)cc3)ccc21		32.5 µM (active)
CC(C=O)Cc1ccc(C(C)C)cc1 (stereo not given)	inactive	
O=[N+]([O-])c1cc(C(F)(F)F)ccc1Cl	inactive	
CNCCO	inactive	
